# Reference: PubChem BioAssay (NCATS)
# Where “and” joins values, the source holds several entries; their conditions need not be identical. Equal entries are not always repeated. Records with an inconclusive call do not appear. A call without a number means that no potency is given here. Calls of active or inactive are those of the source. The call rests on the fitted dose curve; in most records, active means well fitted cell-killing curve with a large enough effect; inconclusive means small, poorly fitted or top-dose-only effect; inactive means flat fitted curve, though single readings scatter.
# Experiment: qHTS of pediatric cancer cell lines to identify multiple opportunities for drug repurposing: Primary screen for TC32 cells (AID 1347089); further: nearly all actives have a fitted effect of over 60% in size
# Conditions: TC32 Ewing sarcoma viability, CellTiter-Glo luminescence, 48 h; series mostly up to 45.8 µM
# From the text: Drug repurposing or repositioning has been offered as a strategy for drug development in oncology programs. This approach has special potential for childhood cancers and other rare or orphan diseases, where the expected return on new drug development has been a disincentive to pharmaceuticals.
# In this project we exploit the poly-pharmacology of drugs to discover new indications via phenotypic screening of a panel of 19 well-characterized cell lines derived from solid tumors seen in children and adolescents. The goal is to identify approved drugs with previously unrecognized anticancer properties that has the potential to reveal new mechanisms and biological processes involved in carcinogenesis or drug resistance. We employed a titration-based paradigm (quantitative high-throughput screening or qHTS), where all compounds were tested at multiple concentrations for their effect on cell viability. Concentration-response curves (CRCs) were derived directly from the primary screen, and both potency and efficacy values were used to identify compounds with robust bioactivity profiles. We screened the NIH Chemical Genomics Center (NCGC) Pharmaceutical Collection (NPC) and Mechanism Interrogation Plate (MIPE) small molecule collections of approved and investigational compounds against these cell lines; and measured metabolically active cells after 48 hours of compound treatment as a proxy for cell viability.
# Assay Submitter: Nathalia J. Martinez, National Center for Advancing Translational Sciences, National Institutes of Health, Rockville, MD, USA; email: natalia.martinez@nih.gov
# [1] Shen, M et al. Quantitative high-throughput phenotypic screening of pediatric cancer cell lines identifies multiple opportunities for drug repurposing. Oncotarget 2017 Dec 19;9(4):4758-4772. PMID 29435139.
# The cells were obtained from University of North Carolina (UNC), Pediatric Preclinical Testing Program (PPT), and Coriell Institute (CI).
# qHTS cell viability assay:
# Cells were assayed in growth media at a density of 500-1,000 cells/well. Five microliters of cells were dispensed into 1,536-well, white, solid-bottom, TC-treated plates (Greiner Bio One) using a multidrop dispenser and incubated at 37 degrees C, 5% CO2, under a humidified atmosphere for 5 hours. Twenty-three nanoliters of compounds and controls (neutral control DMSO or positive control bortezomib at final concentration of 2.3 uM) were subsequently transferred by Kalypsys pintool. For primary screens, the MIPE collection was tested at 11-point dilutions (final concentrations range from 0.78 nM to 46 µM) and the NPC collection at 8-point dilutions (final concentrations range from 0.59 nM to 46 µM). Compounds tested in follow-up screens were assayed at 11-point dilutions. Cells were incubated for 48 hours, followed by addition of 3 uL of CellTiter-Glo (Promega). After a 15min incubation at room temperature, samples were analyzed for luminescence intensity using a ViewLux High-throughput CCD imager equipped with clear filters.
# Potency means the concentration at half of the fitted maximal effect.
row,SMILES,Potency
1,CC(C(=O)O)c1ccc2c(c1)CC(=O)c1ccccc1S2 (stereo not given),inactive
2,O=S(=O)(c1cccc2cnccc12)N1CCCNCC1,inactive
3,CCCCS(=N)(=O)CCC(N)C(=O)O (stereo not given),inactive
4,CN(C)c1ccc(C(=C2C=CC(=[N+](C)C)C=C2)c2ccc(N(C)C)cc2)cc1,2.64 µM (active) and 1.17 µM (active)
5,CCn1cc(C(=O)O)c(=O)c2cc(F)c(N3CCNCC3)cc21,inactive
6,COc1cc2ncnc(Nc3cccc(Cl)c3)c2cc1OC,inactive
7,CNNCc1ccc(C(=O)NC(C)C)cc1,inactive
8,CC(C)Cn1cnc2c(N)nc3ccccc3c21,inactive
9,C[C@@H]1CN(c2c(F)c(N)c3c(=O)c(C(=O)O)cn(C4CC4)c3c2F)C[C@H](C)N1,inactive
10,CNCC[C@H](Oc1cccc2ccccc12)c1cccs1,inactive
11,O=P(O)(O)C(O)(Cc1cccnc1)P(=O)(O)O,inactive
12,CCC(C)(C)c1ccc(CC(C)CN2C[C@@H](C)O[C@@H](C)C2)cc1 (stereo not given in full),inactive
13,CNS(=O)(=O)CCc1ccc2[nH]cc(C3CCN(C)CC3)c2c1,inactive
14,CCCc1nc(C)c2c(=O)[nH]c(-c3cc(S(=O)(=O)N4CCN(CC)CC4)ccc3OCC)nn12,inactive
15,CO[C@@H]1[C@@H](OC(N)=O)[C@@H](O)[C@H](Oc2ccc3c(O)c(NC(=O)c4ccc(O)c(CC=C(C)C)c4)c(=O)oc3c2C)OC1(C)C,inactive
16,CC(C)(Sc1cc(C(C)(C)C)c(O)c(C(C)(C)C)c1)Sc1cc(C(C)(C)C)c(O)c(C(C)(C)C)c1,inactive
17,CC(=O)Oc1ccccc1C(=O)Nc1ncc([N+](=O)[O-])s1,inactive
18,CC1CC2C3CCC4=CC(=O)C=C[C@]4(C)[C@@]3(F)[C@@H](O)C[C@]2(C)[C@@]1(O)C(=O)CO (stereo not given in full),inactive
19,Cn1c(=O)c2c(ncn2CC(O)CO)n(C)c1=O (stereo not given),inactive
20,NC(=O)N1c2ccccc2CC(=O)c2ccccc21,inactive

row,SMILES,Potency
1,CCC(=O)O[C@]1(C(=O)SCF)[C@H](C)C[C@H]2[C@@H]3C[C@H](F)C4=CC(=O)C=C[C@]4(C)[C@@]3(F)[C@@H](O)C[C@@]21C,inactive
2,Nc1nc(F)nc2c1ncn2[C@@H]1O[C@H](CO)[C@@H](O)[C@@H]1O,18.7 µM (active) and 2.62 µM (active)
3,CC(C)(C)C(=O)OCOP(=O)(COCCn1cnc2c(N)ncnc21)OCOC(=O)C(C)(C)C,2.64 µM (active) and 10.4 µM (active)
4,Cc1onc(-c2ccccc2Cl)c1C(=O)N[C@@H]1C(=O)N2[C@@H]1SC(C)(C)[C@@H]2C(=O)O,inactive
5,COc1cccc(N(C)C(=S)Oc2ccc3c(c2)CCCC3)n1,inactive
6,Cc1ncc([N+](=O)[O-])n1CCO,inactive
7,C[C@@H](CN1CC(=O)NC(=O)C1)N1CC(=O)NC(=O)C1,inactive
8,COCCCOc1cc(C[C@@H](C[C@H](N)[C@@H](O)C[C@H](C(=O)NCC(C)(C)C(N)=O)C(C)C)C(C)C)ccc1OC,inactive
9,CC(N)C12CC3CC(CC(C3)C1)C2 (stereo not given),inactive
10,CC(C)(C)NC(=O)[C@H]1CC[C@H]2[C@@H]3CC[C@H]4NC(=O)C=C[C@]4(C)[C@H]3CC[C@]12C,inactive
11,O=c1oc2c(O)c(O)cc3c(=O)oc4c(O)c(O)cc1c4c23,inactive
12,CC1=CC(=O)c2ccccc2C1=O,inactive
13,CCOCC(O)COc1ccc(NC(=O)CC[S+](C)C)cc1 (stereo not given),inactive
14,CC(C)NCC(O)c1ccc(NS(C)(=O)=O)cc1 (stereo not given),inactive
15,CCn1cc(C(=O)O)c(=O)c2cc(F)c(N3CCNCC3)nc21,inactive
16,C[C@]12C=CC(=O)C=C1CC[C@@H]1[C@@H]2C(=O)C[C@@]2(C)[C@H]1CC[C@]2(O)C(=O)CO,inactive
17,CO[C@@]12[C@H](COC(N)=O)C3=C(C(=O)C(C)=C(N)C3=O)N1C[C@@H]1N[C@@H]12,inactive
18,OCc1ccc(-c2nn(Cc3ccccc3)c3ccccc23)o1,inactive
19,N[C@@H](Cc1ccc(O)c(O)c1)C(=O)O,inactive
20,CC(=O)CC(c1ccccc1)c1c(O)c2ccccc2oc1=O (stereo not given),inactive
